From PubChem BioAssay (Tox21)
Results filed as inconclusive are left out. Calls of active or inactive are those of the source. The call rests on the fitted dose curve; in most records, active means well fitted curve in the direction sought with a large enough effect in the repeat runs; inconclusive means weak or mixed curves; inactive means no such curve, though single readings can be large; an effect the other way counts as inactive or inconclusive.

Experiments:
[1] = qHTS RealTime-Glo MT Cell Viability Assay in HepG2 cells - 40 hour (AID 1224870); further: nearly all actives have a fitted effect of over 50% in size
Method in brief: (§1)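 HepG2 cells mixed with RealTime-Glo MT reagents (NanoLuc plus cell-permeant prosubstrate) were seeded at 600 cells/well, incubated 5 h at 37 C/5% CO2, then pinned with compounds in DMSO; nonlytic luminescence tracked viability during 40 h treatment.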

[2] = A CellTox Green Cytotoxicity Assay to monitor cytotoxicity in HEK293 cells - 40 hour (AID 1224871); further: nearly all actives have a fitted effect of over 45% in size; further: potency means the concentration at half of the fitted maximal effect
Method in brief: (§2)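 Nonlytic real-time cytotoxicity: HEK293 + CellTox Green reagent plated, 5 h preincubation, pintool compound addition (23 nL in DMSO), 37 C for 40 h, fluorescence measured at successive time points.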

[3] = qHTS RealTime-Glo MT Cell Viability Assay in HepG2 cells - 8 hour (AID 1224873); further: nearly all actives have a fitted effect of over 55% in size
Method in brief: as §1

[4] = A CellTox Green Cytotoxicity Assay to monitor cytotoxicity in HEK293 cells - 24 hour (AID 1224875); further: nearly all actives have a fitted effect of over 45% in size; further: potency means the concentration at half of the fitted maximal effect; on activity change: series mostly up to about 77 µM
Method in brief: as §2

[5] = A CellTox Green Cytotoxicity Assay to monitor cytotoxicity in HepG2 cells - 16 hour (AID 1224876); further: nearly all actives have a fitted effect of over 45% in size; further: potency means the concentration at half of the fitted maximal effect
Method in brief: (§3)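 Read-out is fluorescence of a cyanine dye excluded from live cells that stains DNA of dead HepG2 cells, with signal proportional to cytotoxicity. Plates were read at 0, 8, 16, 24, 32 and 40 h after compound addition.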

[6] = qHTS RealTime-Glo MT Cell Viability Assay in HepG2 cells - 32 hour (AID 1224877); further: nearly all actives have a fitted effect of over 55% in size
Method in brief: (§4)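 qHTS, HepG2, 600 cells/well, RealTime-Glo (NanoLuc + prosubstrate) added with cells; 5 h preincubation; DMSO compound addition; 37 C; luminescence at 0/8/16/24/32/40 h.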

[7] = A CellTox Green Cytotoxicity Assay to monitor cytotoxicity in HepG2 cells - 24 hour (AID 1224878); further: nearly all actives have a fitted effect of over 45% in size; further: potency means the concentration at half of the fitted maximal effect
Method in brief: as §3

[8] = A CellTox Green Cytotoxicity Assay to monitor cytotoxicity in HepG2 cells - 40 hour (AID 1224879); further: nearly all actives have a fitted effect of over 40% in size; further: potency means the concentration at half of the fitted maximal effect
Method in brief: as §3

[9] = qHTS RealTime-Glo MT Cell Viability Assay in HEK293 cells - 0 hour (AID 1224880)
Method in brief: (§5)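 Cells were seeded together with NanoLuc luciferase and a prosubstrate that viable cells reduce to a luciferase substrate. After a 5 h incubation at 37 C/5% CO2, compounds were added and luminescence was measured repeatedly during 40 h of treatment.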

[10] = A CellTox Green Cytotoxicity Assay to monitor cytotoxicity in HEK293 cells - 32 hour (AID 1224881); further: nearly all actives have a fitted effect of over 40% in size; further: potency means the concentration at half of the fitted maximal effect
Method in brief: as §2

[11] = A CellTox Green Cytotoxicity Assay to monitor cytotoxicity in HepG2 cells - 0 hour (AID 1224882); further: nearly all actives have a fitted effect of over 35% in size; further: potency means the concentration at half of the fitted maximal effect
Method in brief: as §3

[12] = qHTS RealTime-Glo MT Cell Viability Assay in HepG2 cells - 16 hour (AID 1224885); further: nearly all actives have a fitted effect of over 50% in size
Method in brief: as §4

[13] = A CellTox Green Cytotoxicity Assay to monitor cytotoxicity in HEK293 cells - 16 hour (AID 1224888); further: nearly all actives have a fitted effect of over 35% in size; further: potency means the concentration at half of the fitted maximal effect
Method in brief: as §2

[14] = qHTS RealTime-Glo MT Cell Viability Assay in HepG2 cells - 0 hour (AID 1224889); further: nearly all actives have a fitted effect of over 50% in size
Method in brief: as §4

[15] = qHTS RealTime-Glo MT Cell Viability Assay in HEK293 cells - 40 hour (AID 1224874); settings: RealTime-Glo luminescence; max response: hits give low values; further: nearly all actives have a fitted effect of over 50% in size; further: potency means the concentration at half of the fitted maximal effect
Method in brief: as §5

[16] = A CellTox Green Cytotoxicity Assay to monitor cytotoxicity in HepG2 cells - 32 hour (AID 1224883); further: nearly all actives have a fitted effect of over 50% in size
Method in brief: as §3

[17] = A CellTox Green Cytotoxicity Assay to monitor cytotoxicity in HEK293 cells - 8 hour (AID 1224884); further: nearly all actives have a fitted effect of over 35% in size; further: potency means the concentration at half of the fitted maximal effect
Method in brief: as §2

[18] = qHTS RealTime-Glo MT Cell Viability Assay in HEK293 cells - 8 hour (AID 1224887)
Method in brief: as §5

[19] = qHTS RealTime-Glo MT Cell Viability Assay in HEK293 cells - 24 hour (AID 1224886); further: nearly all actives have a fitted effect of over 50% in size; further: potency means the concentration at half of the fitted maximal effect; on activity change, negative = cytotoxicity: top concentration of the series differs between compounds
Method in brief: (§6)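 Assay medium contained NanoLuc luciferase plus cell-permeant prosubstrate, added with HEK293 cells at 600 cells/well. After 5 h at 37 C/5% CO2 compounds were added; plates stayed at 37 C for 40 h with serial luminescence reads.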

[20] = qHTS RealTime-Glo MT Cell Viability Assay in HEK293 cells - 16 hour (AID 1224872)
Method in brief: as §6
On the % scale 0 is the no-effect control and ±100 the full control effect.

C[C@]12CCC(=O)C=C1[C@@H]1C[C@@H]1[C@H]1[C@@H]3[C@@H]4C[C@@H]4[C@@]4(CCC(=O)O4)[C@@]3(C)CC[C@@H]12
inactive: Potency [1] | Potency [2] | outcome [3] | Potency [4] | Potency [5] | Potency [6] | Potency [7] | Potency [8] | Potency [9] | Potency [10] | Potency [11] | outcome [12] | Potency [13] | Potency [14]

CCCC1CCCC(=O)O1 (configuration not stated)
inactive: Potency [1] | Potency [2] | outcome [3] | max response [15] 0.877% | Potency [4] | Potency [5] | Potency [6] | Potency [7] | Potency [8] | Potency [10] | Potency [11] | Potency [16] | Potency [17] | outcome [12] | Potency [18] | Potency [13] | Potency [14]

C=C[Si]1(C)O[Si](C)(C=C)O[Si](C)(C=C)O[Si](C)(C=C)O1 (configuration not stated)
inactive: Potency [1] | Potency [2] | outcome [3] | max response [15] -1.07% | Potency [4] | Potency [6] | Potency [9] | Potency [10] | Potency [11] | Potency [17] | outcome [12] | Potency [19] | Potency [18] | Potency [13] | Potency [14]

CCCC1CCOC(C)S1 (configuration not stated)
inactive: Potency [1] | Potency [2] | outcome [3] | max response [15] 4.04% | Potency [4] | Potency [5] | Potency [6] | Potency [7] | Potency [8] | Potency [9] | Potency [10] | Potency [11] | Potency [17] | outcome [12] | Potency [13] | Potency [14]

Cc1ccc(NC(=O)c2ccc(CN3CCN(C)CC3)cc2)cc1Nc1nccc(-c2cccnc2)n1
active: Potency [15] 21.3 µM | Potency [19] 21.3 µM
inactive: Potency [1] | Potency [2] | outcome [3] | Potency [4] | Potency [5] | Potency [6] | Potency [7] | Potency [9] | Potency [10] | Potency [11] | Potency [17] | outcome [12] | Potency [13] | Potency [14]

CC1(C)C(=O)NC(=O)N1CO
inactive: Potency [1] | Potency [20] | outcome [3] | max response [15] 9.14% | Potency [4] | Potency [5] | Potency [6] | Potency [7] | Potency [8] | Potency [9] | Potency [10] | Potency [11] | Potency [16] | Potency [17] | outcome [12] | Potency [19] | Potency [18] | Potency [13] | Potency [14]

COC(=O)/C=C/C(C)=C\C=C\C(C)=C\C=C\C=C(C)\C=C\C=C(C)\C=C\C(=O)O
inactive: Potency [1] | Potency [2] | outcome [3] | max response [15] 1.87% | Potency [4] | Potency [5] | Potency [6] | Potency [7] | Potency [8] | Potency [10] | Potency [11] | Potency [16] | Potency [17] | outcome [12] | Potency [19] | Potency [13] | Potency [14]

CCCCOC(=O)C(C)Oc1ccc(Oc2ccc(C(F)(F)F)cn2)cc1 (configuration not stated)
inactive: Potency [1] | Potency [2] | outcome [3] | max response [15] -1.23% | Potency [4] | Potency [5] | Potency [6] | Potency [7] | Potency [8] | Potency [9] | Potency [10] | Potency [11] | Potency [16] | Potency [17] | outcome [12] | Potency [14]

O=C(Cl)c1ccc(F)c(Cl)c1
inactive: Potency [1] | Potency [2] | outcome [3] | max response [15] 35.2% | Potency [4] | Potency [5] | Potency [6] | Potency [7] | Potency [8] | Potency [9] | Potency [10] | Potency [11] | Potency [17] | outcome [12] | Potency [13] | Potency [14]

c1ccc(-c2ccc(-c3ccccc3)cc2)cc1
inactive: activity change, negative = cytotoxic [1] 3.84% [at 15.8 µM] | cytotoxicity increase [2] -4.32% [at 15.8 µM] | viability change, negative = cytotoxic [3] 0.239% [at 15.8 µM] | max response [15] 0.336% | activity change [4] -5.55% [at 15.8 µM, hits give high values] | cytotoxicity increase [5] -3.4% [at 15.8 µM] | activity change, negative = cytotoxic [6] 2.08% [at 15.8 µM] | cytotoxicity [7] -1.79% [at 15.8 µM] | cytotoxicity increase [8] 1.53% [at 15.8 µM] | activity change, negative = cytotoxicity [9] 1.15% [at 15.8 µM] | cytotoxicity increase [10] -3.83% [at 15.8 µM] | cytotoxicity [11] 0.432% [at 15.8 µM] | cytotoxicity increase [17] -5.69% [at 15.8 µM] | activity change, negative = cytotoxic [12] 0.423% [at 15.8 µM] | activity change, negative = cytotoxicity [19] 0.629% [at 15.8 µM] | activity change, negative = cytotoxicity [18] 0.793% [at 15.8 µM] | activity change [13] -4.6% [at 15.8 µM, hits give high values] | activity change, negative = cytotoxicity [14] -2.66% [at 15.8 µM]

CCCCCCCCCC(C)C=O (configuration not stated)
inactive: Potency [1] | outcome [3] | max response [15] 12% | Potency [6] | Potency [9] | outcome [12] | Potency [19] | Potency [18] | Potency [14]
active: Potency [2] 19.5 µM | Potency [4] 21.9 µM | Potency [5] 24.5 µM | Potency [7] 24.5 µM | Potency [8] 24.5 µM | Potency [10] 21.9 µM | Potency [11] 24.5 µM | Potency [17] 24.5 µM | Potency [13] 21.9 µM
